The values below come from PubChem BioAssay (NCI).

The structures appear in SMILES notation. The panel holds about 83,000 compounds, 20% with a hit somewhere; the sample as a whole holds those more often.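 The endpoint reported here, percent growth, reads 100 for growth as untreated, 0 for no net growth and -100 for all cells dead.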 Values without a mark were called inactive. The source made the active and inactive calls. Rule for the calls: active = growth percent below 10; inactive = the rest.

Common to all, as to assay: NCI-60 one-dose screen, 48 h (100 = growth as untreated, 0 = no growth, -100 = all killed)
What all share (conditions): 10 µM unless noted

Assay [1] deals with NCI-H23 lung.
The test system of assay [2] is NCI-H226 lung.
In assay [3] the test system is HOP-62 NSCLC.
Assay [4] deals with NCI-H460 lung.
Assay [5] concerns HOP-92 NSCLC.
Assay [6] relates to NCI-H522 lung.
The subject of assay [7] is A549/ATCC NSCLC.
Assay [8] has as its system 786-0 renal.
Assay [9] has as its system COLO 205 colon.
Assay [10] relates to DU-145 prostate.
For assay [11], the system named is K-562 leukemia.
The test system of assay [12] is MALME-3M melanoma.
Assay [13] concerns MDA-MB-231 breast.
For assay [14], the system named is RXF 393 renal.
Assay [15] relates to SF-268 CNS.
Assay [16] concerns SF-295 CNS.
Assay [17] has as its system SF-539 CNS.
Assay [18] has as its system UACC-257 melanoma.
Assay [19] relates to M14 melanoma.
Assay [20] has as its system NCI-H322M lung.

Consider `CNC(=O)O/N=C(\SC)C(=O)N(C)C`, for which the growth in assay [1] is 93.4%; in assay [2], 110%; in [3] it was 105%; in [4], 107%; in assay [5], 76.8%; in assay [6] it was 77.5%. In addition, the growth was 109% in assay [7]; 105% in assay [8]; 105% in assay [9]; 117% in assay [10]; 89.2% in assay [11]; 117% in assay [12]. Further, the growth in assay [13] was 110%; in assay [14] it was 105%; in [15], 105%; in assay [16], 113%; in assay [17], 103%; in assay [18] it was 103%. For the same compound, the growth in [19] was 102%.

Take `O=C1C=C(N2CC2)c2ccccc2C1=O`: the growth in assay [1] was 41.4%; in assay [2] it was 92%; in assay [3], 76%; in assay [4], 23.2%; in assay [5], 119%; in [6] it was 52.7%. In addition, the growth was 54.3% in assay [7]; 104% in [8]; 94.3% in assay [9]; 12.1% in assay [10]; 9.26% (active) in assay [11]; 106% in assay [12]. The growth in [13] is 88.8%; in assay [14], 85.9%; in assay [15], 51.6%; in [16], 23.6%; in assay [17], 63.3%; in assay [18], 83.1%. Further, the growth in assay [19] is 63.6%.

As for `CCCC(C)SP(=S)(SC(C)CCC)SC(C)CCC` (stereo not drawn), the growth was 95.5% in assay [1]; 88.8% in [2]; 101% in assay [20]; 101% in assay [3]; 94.7% in [5]; 90.9% in assay [6]. The growth was 98.9% in assay [8]; 98.6% in assay [9]; 108% in [10]; 112% in assay [11]; 87.6% in assay [12]; 113% in [13]. Besides, the growth in assay [14] was 95.5%; in assay [15] it was 104%; in assay [16], 101%; in assay [17], 103%; in assay [19], 94.4%.

With `O=[N+]([O-])c1ccc(P(=O)(O)O)cc1`, the growth was 105% in assay [1]; 97.6% in assay [2]; 101% in assay [20]; 103% in assay [4]; 85% in assay [5]; 92.3% in [6]. The growth is 103% in assay [7]; 96% in [8]; 103% in [9]; 110% in assay [10]; 108% in assay [11]; 92.6% in assay [12]. Moreover, the growth in assay [13] is 109%; in [14] it was 103%; in assay [15] it was 106%; in assay [16], 96%; in assay [17], 103%; in assay [18], 111%. Also, the growth in [19] was 96.1%.

As for `CC(Oc1ccc(-c2ccccc2)cc1)C(=O)O` (stereo not drawn), the growth in assay [1] is 106%; in assay [2], 95.5%; in assay [20], 102%; in assay [4] it was 103%; in assay [6] it was 99.8%; in assay [7], 96.5%. Moreover, the growth in [8] is 101%; in assay [9] it was 102%; in assay [10] it was 113%; in assay [11] it was 112%; in assay [13] it was 108%; in assay [15], 105%. Besides, the growth in assay [16] was 102%; in assay [17], 99.6%; in assay [18], 99.2%; in [19], 102%.

Turning to `O=C(O)C(Br)CBr` (stereo not drawn), the growth in assay [1] is 99.2%; in assay [2], 103%; in assay [20], 92.5%; in assay [3], 101%; in [6], 75.9%; in [7] it was 97.6%. Also, the growth in assay [8] is 96.4%; in [9], 111%; in assay [10], 106%; in assay [11], 104%; in [13], 126%; in assay [15], 103%. In addition, the growth is 98.1% in [16], 98.5% in assay [17], 97.7% in assay [18] and 90.2% in assay [19].

For `Oc1cc(Cl)ccc1Oc1ccc(Cl)cc1Cl`, the growth in assay [1] was 7.13% (active); in assay [2], 99.7%; in [3], 20.5%; in [4], 3.2% (active); in assay [5], -11.4% (active); in assay [6], -4.34% (active). The growth in assay [7] was 37.5%; in assay [8], 86.4%; in assay [9] it was 105%; in assay [10], 14.5%; in assay [11], 11%; in [12], 5.91% (active). Also, the growth in [13] is 8.82% (active); in assay [14], -9.98% (active); in assay [15], 21.5%; in [16], 7.37% (active); in assay [17] it was 14.7%; in [18], 21.4%. Further, in assay [19], the growth was 22.1%.

In the case of `CN1[C@@H](CC(=O)c2ccccc2)CCC[C@H]1CC(=O)c1ccccc1`, the growth in [1] was 97.2%; in assay [2], 96.7%; in [20], 110%; in assay [3] it was 110%; in [5], 111%; in assay [6], 86.9%. The growth in assay [7] was 93.8%; in assay [8], 108%; in assay [9] it was 114%; in [10], 108%; in assay [11] it was 102%; in assay [13], 111%. Also, the growth in [14] was 119%; in [15], 102%; in [16], 97.2%; in assay [17], 111%; in [18] it was 98.1%; in assay [19] it was 104%.
